A selection: hits, their analogues and other compounds. The true share with any hit is near 11%.
HPGD inh: blocks human HPGD enzyme activity. P15428. 150,000 tested, 4.3% active. purified HPGD, NADH fluorescence kinetic, PGE2 substrate. Potency, µM, hits mostly inhibitors; active = well fitted inhibition curve with a large enough effect, not every such curve was filed as active; inconclusive = small, poorly fitted or top-dose-only effect, or another doubt; inactive = no such curve, though single readings can be large or run the other way
Target sequence (P15428 whole entry, looked up): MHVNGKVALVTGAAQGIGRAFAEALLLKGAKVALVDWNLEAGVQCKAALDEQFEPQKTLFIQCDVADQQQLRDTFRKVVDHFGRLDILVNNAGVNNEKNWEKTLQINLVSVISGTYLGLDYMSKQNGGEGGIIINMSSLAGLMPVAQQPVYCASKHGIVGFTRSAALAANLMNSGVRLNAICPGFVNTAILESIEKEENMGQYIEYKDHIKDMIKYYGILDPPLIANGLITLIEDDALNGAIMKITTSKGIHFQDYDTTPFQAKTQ
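NADH formation kinetics: reaction with 30 uM PGE2 and 1 mM NAD+ (final), 20 nM enzyme, Tris-HCl pH 8 with Tween 20, after 15 min compound preincubation at room temperature. Fluorescence change, last versus first of five reads.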
GoLoco inh red: blocks human Gai1 binding to RGS12 GoLoco peptide, red readout | 230,000 tested, 0.44% active | Gai1:RGS12 GoLoco peptide FP, rhodamine, 10 min | P63096 | AID 880 | Potency, µM (titrated, usually from 61.6 µM), most hits filed as inhibitors; active = well fitted inhibition curve with a large enough effect, not every such curve was filed as active; inactive = no such curve, though single readings can be large or run the other way; also: nearly all actives have a fitted effect of over 30% in size
PNC inhibitor: blocks assembly of the perinucleolar compartment. PC3M PTB-GFP, PNC prevalence imaging, 16 h; stronger effect = lower value. 140,000 tested, 3.1% active. activity change (PNC), negative = inhibition, % at 10 µM;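 active = readout at or below -70, meaning at least 70% loss of cells showing the perinucleolar compartment, a nuclear body marking cancer cells; inconclusive = readout between -30 and a set limit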
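PC3M cells stably expressing PTB-GFP, 750–1000 cells/well, treated 16 h at 37 °C with compound (23 nl of library stock), in duplicate. After paraformaldehyde fixation and Hoechst stain, imaged at 20x; PNC prevalence scored by image analysis.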
HttQ103 aggreg: mutant huntingtin aggregation inhibition | AID 1688 | Potency, µM (series often up to 46.1 µM), actives largely listed as inhibitors | PC12 HttQ103-GFP aggregates, Acumen cytometry, 40 h | 220,000 tested, 1.1% active; also: nearly all actives have a fitted effect of over 60% in size
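Compounds (qHTS titration) were added to PC12 cells expressing an ecdysone-driven HTT exon 1 Q103–GFP fusion after induction with 100 nM tebufenozide. Aggregate formation was measured as GFP objects in cell lysates.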
ALDH1A1 block: blocks purified human ALDH1A1 activity; AID 1030; Potency, µM (titrated, usually from 75.3 µM), most hits filed as inhibitors; Purified ALDH1A1, NADH fluorescence, propionaldehyde substrate; P00352; 220,000 tested, 7.3% active; active = well fitted inhibition curve with a large enough effect, not every such curve was filed as active; inconclusive = small, poorly fitted or top-dose-only effect, or another doubt; inactive = no such curve, though single readings can be large or run the other way
Target sequence (P00352 whole entry, looked up): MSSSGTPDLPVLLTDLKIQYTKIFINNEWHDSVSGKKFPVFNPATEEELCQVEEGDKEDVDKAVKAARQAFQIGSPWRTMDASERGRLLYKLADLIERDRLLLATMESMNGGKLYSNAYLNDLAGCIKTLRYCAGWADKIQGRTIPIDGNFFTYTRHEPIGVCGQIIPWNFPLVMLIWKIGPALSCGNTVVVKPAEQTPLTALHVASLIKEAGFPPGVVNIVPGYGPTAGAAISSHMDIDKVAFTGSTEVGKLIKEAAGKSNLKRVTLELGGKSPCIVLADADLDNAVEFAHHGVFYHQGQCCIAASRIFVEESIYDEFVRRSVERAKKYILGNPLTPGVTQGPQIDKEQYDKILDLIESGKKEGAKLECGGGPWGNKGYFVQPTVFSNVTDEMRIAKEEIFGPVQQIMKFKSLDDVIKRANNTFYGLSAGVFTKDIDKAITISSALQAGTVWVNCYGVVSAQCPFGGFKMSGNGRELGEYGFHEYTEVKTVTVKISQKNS
HTT cytoprotect: cytoprotection in Huntington HTT-Q103 PC12 cell model. PC12 HTT-Q103 induced, cytoprotection, ATP luminescence, 40 h. 230,000 tested, 0.14% active. Potency, µM (top dose mostly 56.4 µM), hits mostly activators. AID 1471; also: nearly all actives have a fitted effect of over 45% in size
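Huntington model: PC12 line, ecdysone-inducible HTTQ103 exon1–GFP, tebufenozide 100 nM. Test articles in a dose series. Endpoint luminescence from cellular ATP.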
A number is an active result; . = inactive; ? = inconclusive; / = not tested or not shown; ! = a repeat was not active; [ ] = dose if it differs, or a comment. Unless noted, calls follow the shape of the dose curve; as a rule, active = well fitted curve in the direction sought with a large enough effect; inconclusive = small, poorly fitted or top-dose-only effect, or another doubt; inactive = no such curve, though single readings can be large; an effect the other way counts as inactive or inconclusive.

SMILES	HPGD inh	GoLoco inh red	PNC inhibitor	HttQ103 aggreg	ALDH1A1 block	HTT cytoprotect
CCCCOc1cc(C(=O)NCCN(CC)CC)c2ccccc2n1	.	.	-115!	?	.	.
COC(=O)c1c(NC(=O)CSc2nc(-c3ccco3)cc(C(F)(F)F)n2)sc2c1CCCC2	.	.	.	.	?	.
CNC1C(O)C(OC2C(NC(=O)C(O)CN)CC(N)C(OC3OC(CN)C(O)C(O)C3O)C2O)OCC1(C)O (stereo not given)	/	.	/	.	/	.
Clc1ccc(Cl)c2sc(N3CCCC3)nc12	?	.	.	.	10µM	.
Brc1ccccc1OCCCCCN1CCOCC1	/	.	/	.	11µM	.
O=C(COc1ccc(Br)cc1)N/N=C1\SCC(=O)N1c1ccc(F)cc1	.	.	.	.	.	.[10 µM]
Cc1ccc2nc(-c3cccnc3SCC(=O)N3c4ccccc4CC3C)[nH]c2c1 (stereo not given)	?	.	?	.	?	.[10 µM]
FC(F)(F)c1cc(-c2cccs2)nc2ncnn12	/	.	/	.[9.22 µM]	?	.[10 µM]
CCCN1C(=O)S/C(=C/c2ccc(N3CCOCC3)o2)C1=O	/	.	/	.[9.22 µM]	/	.[10 µM]
COc1cc(NS(=O)(=O)c2cccc3nsnc23)cc(OC)c1	.	.	-82	.	.	.
Cc1onc(C(=O)Nc2sc3c(c2C#N)CCCC3)c1[N+](=O)[O-]	/	.	/	.	7.1µM	.
COc1cc(C(=O)O)nc(OC)n1	/	.	/	.	.	.
CC(C)C(=O)N[C@@H]1CCCN1C(=O)/C=C\c1ccccc1	/	/	/	/	.[13.5 µM]	.[10 µM]
CCCc1cc(C(=O)Nc2sc(C)c(CC)c2C#N)no1	.	.	.	.	28µM	.[10 µM]
CCC1CCCCN1S(=O)(=O)c1ccc(C(=O)Nc2nnc(-c3cccs3)o2)cc1 (stereo not given)	.	.	.	11µM	.	.[10 µM]
COC(=O)[C@@H](NC(=O)O[C@@H]1C(=O)c2cc(OC)ccc2O[C@H]1c1cccc(OC)c1)C(C)C	.	.	/	/	.	/
Cc1ccccc1C(=O)NC(=S)NCC(=O)c1ccccc1	?	.	.	.	.	.
O=c1[nH]c(=S)c2ncn(-c3ccccc3)c2[nH]1	/	.	/	.[9.22 µM]	25.1µM	.[10 µM]
CCCOc1c(Br)cc(C2C3=C(CCCC3=O)N(CC)C3=C2C(=O)CCC3)cc1OC	/	.	/	.	?	.
CCCc1cc(=O)[nH]c(SCC(=O)Nc2cc(C)on2)n1	/	.	/	?	.	/
Cc1sc(NC(=O)c2cccs2)c(C(=O)OC(C)C)c1C	?	.	-100	.	?	.[10 µM]
CCOc1ccccc1C(=O)Nc1ccccc1C(N)=O	.	.	.	.	.	.[0.074 µM]
O=C(CSCc1cccc(Cl)c1)NCc1ccc2c(c1)OCO2	12.6µM	.	.	.	?	.
Cc1nn(C)c(C)c1CNC(=O)c1cnn2c1NC(c1ccccc1)CC2C(F)(F)F (stereo not given)	.	.	.	.	.	.[10 µM]
COc1ccc(N2C(=O)[C@@H]3[C@H](C2=O)[C@H](C(C)=O)N2c4ccccc4C=C[C@@H]32)cc1	/	.	/	.[9.22 µM]	/	.[10 µM]
SMILES	HPGD inh	GoLoco inh red	PNC inhibitor	HttQ103 aggreg	ALDH1A1 block	HTT cytoprotect
CCN(CC)c1ccc(C2NCC(c3ccc([N+](=O)[O-])cc3)O2)cc1 (stereo not given)	.	.	.	.	0.28µM	.[10 µM]
Cc1sc2ncnc(NCCN3CCOCC3)c2c1C	.	.	?	11.2µM	.	.
O=C(O)C1C(C(=O)O)C(C(=O)O)C1C(=O)O (stereo not given)	.	.[14.2 µM]	/	/	.[13.5 µM]	.[10 µM]
CC(C)=CCC/C(C)=C/COc1c2occc2cc2ccc(=O)oc12	?	.	/	/	8.9µM	.[1.9 µM]
COCCNC(=O)C12CC3CC(CC(Cl)(C3)C1)C2	/	.	/	.[9.22 µM]	/	.[10 µM]
O=C(Cc1ccccc1)Nc1ccc2c(c1)C(=O)N(CC1CCCO1)C2=O (stereo not given)	/	.	/	.	?	.
N#CCCN(Cc1ccccc1)C(=S)Nc1ccccc1	.	.	?	.	.	/
COC(=O)N1CCN(c2ccc(Cl)c(Cl)c2)CC1	.	.	-102	.	.	.[0.074 µM]
Cc1ccccc1NC(=O)c1c(C)nn(-c2ccccc2)c1Cl	28µM	.	.	.	?	.[10 µM]
CNC(=S)N/N=C/c1cn(Cc2ccc(F)cc2)c2ccccc12	.	.	?	?	28µM	.[10 µM]
O=S(=O)(Nc1ccc(Cc2ccncc2)cc1)c1cccs1	28.2µM	.	.	.	.	.
COc1cccc(NC(=O)CSc2ncnc3c2oc2ccccc23)c1	.	.	.	.	.	.
COc1ccc(CCNC(=O)Nc2ccccc2[N+](=O)[O-])cc1	/	.	/	.	.	.
CCN(CC)CCCNc1cc(C)nc2cc(-c3cccs3)nn12	/	.	/	.[9.22 µM]	?	.[10 µM]
O=c1c2oc3ccccc3c2[nH]c(=S)n1-c1ccccc1	.	.	.	.	7.9µM	.[10 µM]
Cc1cc(/C=C(\C#N)C(=O)Nc2ccc(F)cc2)c(C)n1-c1ccc(N2CCOCC2)c([N+](=O)[O-])c1	.	.	.	.	16µM	.
CS/C(=C\[N+](=O)[O-])Nc1ccc(F)cc1	.	.	.	?	15.8µM	.
COc1ccc(S(=O)(=O)N(Cc2ccccc2)Cc2nc3ccccc3c(=O)[nH]2)cc1	.	.	.	.	6.3µM	.
COC(=O)c1c(CSc2cccc(C)c2)noc1C(=O)NCc1ccco1	11µM	.	.	.	?	.
CCCC(c1nnnn1CS(=O)(=O)c1ccc(C)cc1)N1CCN(c2ccccc2)CC1 (stereo not given)	.	.	?	.	.	.
Cc1ccccc1NC(=O)CSc1nnc(-c2ccco2)c(-c2ccco2)n1	8.9µM	.	.	?	1.3µM	.
COC(=O)c1c(NC(=O)c2cccnc2)sc(C)c1C	.	.	.	.	.	.[10 µM]
c1ncc(-c2ccoc2)c(NC2CC2)n1	/	.	/	/	?	.
CC(C)c1ccc2c(c1)CC[C@@H]1[C@@](C)(CN)CCC[C@@]21C	/	/	/	/	/	.
CCOc1ccc(-n2c(Cc3cc(=O)[nH]c(=O)[nH]3)nnc2SCC(=O)NC2CCCC2)cc1	.	.	.	.	.	.
SMILES	HPGD inh	GoLoco inh red	PNC inhibitor	HttQ103 aggreg	ALDH1A1 block	HTT cytoprotect
O=c1[nH]ncc(N2CCCCCC2)c1Cl	/	.	/	.[9.22 µM]	10µM	.[10 µM]
c1ccc(Cc2nn3c(COc4ccccc4)nnc3s2)cc1	10µM	.	?	.	5µM	.[10 µM]
Cc1ccc(O)c(NC2=C(Cl)C(=O)N(Cc3ccccc3)C2=O)c1	/	.	/	?	2.8µM	.
Cc1ccccc1NC(=O)C1c2cccc[n+]2CC(=O)N1c1c(C)cccc1C (stereo not given)	.	.	?	.	11.2µM	.
CCSc1nnc(NC(=O)[C@@H](NC(=O)c2cccc(C)c2)C(C)C)s1	.	.	.	.	.	.[1.9 µM]
COc1ccccc1NC(=O)c1ccc(S(=O)(=O)N(C)C)cc1	.	.	?	.	.	.

Assay outcomes deposited in PubChem by National Center for Advancing Translational Sciences (NCATS).
